From PubChem BioAssay (NCI)
Several values for one entry are separate records, joined by “and”; a condition that tells them apart may be missing. Equal entries are not always repeated. Compounds without any hit were thinned out: in the full panel of roughly 83,000, 20% have a hit.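 Cell lines were cultured in 96-well plates, exposed to a single compound concentration, and assessed for percent growth 48 hours later.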 Activity calls are given as the source filed them. The calls were made as follows: active = growth percent below 10; inactive = the rest.

Key:
Assay in all cases: NCI-60 one-dose screen, 48 h (100 = growth as untreated, 0 = no growth, -100 = all killed)
Conditions in all cases: 10 µM unless noted
[1] = system: NCI-H23 lung
[2] = system: NCI-H226 lung
[3] = system: NCI-H322M lung
[4] = system: HOP-62 NSCLC
[5] = system: NCI-H460 lung
[6] = system: HOP-92 NSCLC
[7] = system: NCI-H522 lung
[8] = system: A549/ATCC NSCLC
[9] = system: 786-0 renal
[10] = system: COLO 205 colon
[11] = system: DU-145 prostate
[12] = system: K-562 leukemia
[13] = system: MALME-3M melanoma
[14] = system: MDA-MB-231 breast
[15] = system: RXF 393 renal
[16] = system: SF-268 CNS
[17] = system: SF-295 CNS
[18] = system: SF-539 CNS
[19] = system: UACC-257 melanoma
[20] = system: M14 melanoma

Measured: growth

CNc1nc2ccccc2n2c(-c3ccc(O)c(O)c3)cnc12
active: [2] -14.9% | [5] 3.63% | [7] -39.6% | [10] -54.3% | [11] 2.32% | [15] -4.31% | [16] 5.12% | [18] -43%
inactive: [1] 16.1% | [3] 38.8% | [4] 26.5% | [6] 13.9% | [8] 15.9% | [9] 24.7% | [12] 11.1% | [13] 16% | [14] 20.9% | [17] 11% | [19] 57.1%

CC(=O)Nc1cccc(-n2c(COc3ccc(I)cc3)nc3ccccc32)c1
inactive: [1] 83.5% and 106% | [2] 68.3% and 113% | [3] 102% and 107% | [4] 118% and 120% | [5] 103% and 112% | [6] 79.9% and 116% | [7] 70.1% and 111% | [8] 101% and 108% | [9] 101% and 109% | [10] 96.9% and 128% | [11] 99.4% and 101% | [12] 67.5% and 104% | [13] 86.9% and 106% | [14] 70.7% and 109% | [15] 80.7% and 107% | [16] 81% and 99.1% | [17] 79.1% and 101% | [18] 84.5% and 107% | [19] 112% and 106%

Clc1ccc(-c2nc3c4c(-c5ccccc5)c(-c5ccccc5)n(Cc5ccccc5)c4ncn3n2)cc1
active: [1] 2.75% | [2] -3.39% | [5] 3.08% | [6] -23.1% | [7] -28.5% | [9] 5.51% | [10] -59.2% | [12] 4.9% | [13] 4.59% | [14] 0.484% | [15] -11.3% | [17] -14.1% | [18] 7.91% | [19] 3.18%
inactive: [3] 21% | [4] 19.8% | [8] 14.1% | [11] 22.7% | [16] 20.4%

O=Cc1cncc(-c2ccc3ncnc(N4CCc5cc(F)c(Cl)cc54)c3c2)c1
inactive: [1] 44.6% | [2] 10.8% | [4] 51.9% | [5] 25.2% | [7] 59% | [8] 21.6% | [9] 18% | [10] 99.7% | [11] 22.5% | [12] 35.5% | [13] 23.7% | [14] 28.2% | [16] 42.1% | [17] 19.2% | [18] 25.8% | [19] 59.1%
active: [3] 0.287% | [6] -4.62% | [15] -7.23%

CCOc1ccc2[nH]c(=O)c(C(c3nnnn3CC3CCCO3)N3CCN(Cc4ccccc4)CC3)cc2c1 (stereo not given)
inactive: [1] 76.6% | [2] 73.6% | [3] 101% | [4] 102% | [5] 84.7% | [6] 54% | [7] 84.7% | [8] 92.7% | [9] 41.7% | [10] 106% | [11] 93.6% | [12] 111% | [13] 65% | [14] 61.6% | [15] 58.7% | [16] 55.5% | [17] 57.6% | [18] 57.6% | [19] 113% | [20] 94.3%

O=C(c1ccc(Cl)cc1)C1[C@H](c2ccccc2Cl)[C@@H](c2ccccc2)NC12C(=O)Nc1ccc(Br)cc12 (stereo not given in full)
active: [1] -80.5% | [2] -89.1% | [3] -47.3% | [4] -88% | [5] -78.8% | [6] -84.3% | [7] -73.4% | [8] -41.7% | [9] -67% | [10] -83.3% | [11] -34.7% | [12] -43.2% | [13] -64.2% | [14] -95.4% | [15] -93.5% | [16] -45.1% | [17] -88.1% | [18] -85.2% | [19] -30.7%
